From paper PMC4336329 (PLoS ONE, 2015)
Hit rate of the full screen: of about 310,000 compounds, about 14,000 (4.5%) showed an effect of 50% or more. Effects have a minus sign here. What follows is part of a selection rich in strong results, with near analogues and random picks from the rest.

target: human ether-à-go-go-related gene (hERG) potassium channel (human, UniProt Q12809); assay: primary screen, population patch clamp on CHO cells stably expressing hERG; higher = less effect of the substance
Sequence (Q12809 whole entry, looked up): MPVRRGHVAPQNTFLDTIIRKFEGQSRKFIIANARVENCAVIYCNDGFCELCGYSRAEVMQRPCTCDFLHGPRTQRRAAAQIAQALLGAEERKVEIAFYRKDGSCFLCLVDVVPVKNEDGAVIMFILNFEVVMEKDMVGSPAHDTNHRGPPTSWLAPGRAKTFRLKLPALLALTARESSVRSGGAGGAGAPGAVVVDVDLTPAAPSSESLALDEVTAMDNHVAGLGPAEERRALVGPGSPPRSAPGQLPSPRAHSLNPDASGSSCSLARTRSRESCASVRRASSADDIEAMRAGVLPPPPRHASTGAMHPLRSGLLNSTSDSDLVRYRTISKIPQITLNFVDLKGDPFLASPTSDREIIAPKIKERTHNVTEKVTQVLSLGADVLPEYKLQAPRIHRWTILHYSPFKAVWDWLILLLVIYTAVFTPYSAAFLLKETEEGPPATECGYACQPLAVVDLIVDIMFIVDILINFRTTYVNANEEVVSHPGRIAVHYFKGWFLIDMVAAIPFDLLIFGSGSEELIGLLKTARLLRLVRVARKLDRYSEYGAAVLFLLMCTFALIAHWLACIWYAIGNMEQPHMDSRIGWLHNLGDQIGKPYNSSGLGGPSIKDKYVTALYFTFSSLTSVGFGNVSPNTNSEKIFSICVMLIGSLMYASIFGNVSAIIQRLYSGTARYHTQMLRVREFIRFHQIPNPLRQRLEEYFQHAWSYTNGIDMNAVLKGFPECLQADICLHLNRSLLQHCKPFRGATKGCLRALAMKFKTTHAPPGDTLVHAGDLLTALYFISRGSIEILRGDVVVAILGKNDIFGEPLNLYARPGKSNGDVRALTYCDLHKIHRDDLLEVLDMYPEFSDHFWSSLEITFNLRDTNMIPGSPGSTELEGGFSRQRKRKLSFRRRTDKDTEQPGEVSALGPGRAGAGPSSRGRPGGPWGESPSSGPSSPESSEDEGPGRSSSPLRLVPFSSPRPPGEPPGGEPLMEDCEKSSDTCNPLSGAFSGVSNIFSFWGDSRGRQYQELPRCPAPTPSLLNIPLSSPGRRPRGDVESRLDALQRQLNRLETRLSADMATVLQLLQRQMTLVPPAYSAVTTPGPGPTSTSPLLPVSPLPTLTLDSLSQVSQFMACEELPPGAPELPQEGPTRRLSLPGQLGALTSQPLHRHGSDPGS
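Also: peak tail current of the secondary pulse compared with the same well before compound.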

SMILES | hERG current change (%, negative = inhibition) at 10uM [%]
CCN(CC(=O)NCc1ccc(Cl)cc1)S(=O)(=O)c1ccc(F)cc1 | -19.1
COc1ccccc1COCC(O)CNCC1(N2CCCCC2)CCCCC1.O=C(O)C(=O)O (stereo not drawn) | -30.9
CCCC(=O)Nc1nc2c(c(=O)[nH]1)CCCC2 | 10.2
N/C(Cc1ccccc1Sc1ccccc1)=N\O.O=C(O)/C=C\C(=O)O | -22.2
Cc1ccc2c(c1)N(C(=O)CCC(=O)NCCCN1CCN(C)CC1)CCO2 | -5.06
O=C(NN1CC(C(=O)OCc2ccccc2F)CC1=O)c1ccccc1 (stereo not drawn) | -56.8
C=CCOc1ccccc1/C=c1\sc2nc(-c3oc4ccccc4c3C)nn2c1=O | -8.15
Cc1ccc[n+](CC(=O)c2ccccc2)c1.[Br-] | 13.7
Cn1c(SCC(=O)Nc2ccc3[nH]c(=O)[nH]c3c2)nnc1-c1ccc(F)cc1 | 7.63
COC(=O)c1ccc(C(=O)OC)c(NC(=O)/C=C/C(=O)O)c1 | 5.06
CN(C)CCNC(=O)C1CC(=O)N(c2ccc(F)c(Cl)c2)C1 (stereo not drawn) | -11.2
Cc1c(C(=O)N2CCN(c3ccccc3F)CC2)sc2nc(-c3ccccc3)cn12 | -14.1
CC1CCN(C(C)C(=O)Nc2ccc(S(=O)(=O)N3CCCC3)cc2)CC1 (stereo not drawn) | -6.3
COC(=O)N1[C@H](C)C=C[C@]1(Cc1ccccc1)C(=O)NCCCNc1ncc(C(F)(F)F)cc1Cl | -10.5
O=C(c1ccc2c(c1)OCO2)C1CCCN(Cc2c(F)cccc2Cl)C1 (stereo not drawn) | -32.5
Cc1cccc(/C=C2\Sc3ccc(C(=O)N4CCOCC4)cc3N(C)C2=O)c1 | -40.7
Cc1ccc(-n2ncc3c2CC(C)(C)CC3NC(=O)c2ccccn2)cc1 (stereo not drawn) | -73.7
COc1ccc(CCNC(=O)C2CCN(S(=O)(=O)c3cccc4cccnc34)CC2)cc1OC | 12.1
Cl.Oc1ccc(C2=CSC3=NCCN23)cc1O | -1.2
COc1ccc(C2=NCC(=O)N(CC(=O)NCc3ccco3)c3sc4c(c32)CCCC4)cc1 | -35.7
CSc1ccc(/C=N\NC(=O)CNc2ccc(C)cc2)cc1 | -2.08
CCCS(=O)(=O)N1CCCC(C(=O)NCCN2CCOCC2)C1 (stereo not drawn) | 13.7
CCCn1c(N)c(C(=O)CN(C)CC(=O)Nc2cccc(F)c2)c(=O)[nH]c1=O | -75.1
CCOC(=O)C1CCN(CCC(=O)Nc2cccc(Cl)c2)CC1 | -67.1
CCOc1cc(/C=C/C(=O)N(CC)CC(=O)NCc2cccs2)cc(Cl)c1OC | -27.7
O=C(Nc1nc(COc2ccccc2)cs1)c1ccccc1F | 24.9
Cc1cccc(NC(=O)CCN2CCC(C(N)=O)CC2)c1 | 9.57

SMILES | hERG current change (%, negative = inhibition) at 10uM [%]
CCc1ccc(OCC2c3cc(OC)c(OC)cc3CCN2C(C)=O)cc1 (stereo not drawn) | -11.5
Cc1ccc(NC(=O)CNC2CCCCC2)cc1Cl | 6.64
Cc1c(C(=O)N2CCN(c3ccccn3)CC2)oc2ccccc12 | -28
CS(=O)(=O)N(CC(=O)N1CCOCC1)Cc1ccc(Cl)cc1 | 4.67
COc1ccc(NC(=O)CN(C)C(=O)c2ccc(NS(=O)(=O)c3ccc(C)c([N+](=O)[O-])c3)cc2)cc1 | -2.55
CCOC(=O)C1(Cc2ccc(Cl)cc2)CCN(Cc2cn(CC)nc2C)CC1 | -67.7
O=C(O)CCCC(=O)N1N=C(c2c(-c3ccccc3)c3cc(Cl)ccc3[nH]c2=O)CC1c1cccs1 (stereo not drawn) | 23.2
COc1ccccc1OCCNC(=O)/C=C/c1ccc([N+](=O)[O-])cc1 | -49.2
Cc1ccc2c(c1)N(CC(=O)N1CCCC1)C(=O)C(C)O2 (stereo not drawn) | 19.4
Cc1ccc(NC(=O)Cn2nc(C(=O)Nc3ccc(C)cc3)ccc2=O)cc1 | 10.8
O=C1c2ccc(Oc3ccc([N+](=O)[O-])cc3)cc2C(=O)N1CCCO | -60.8
CC(=O)Nc1ccc(SCC(=O)c2ccc(Br)s2)cc1 | 19.5
O=C(c1ccc(CN2CCOCC2)cc1)N1CCC(Cc2ccccc2)CC1 | -3.35
CCOCCn1c(=O)c2c(nc3n2CC(C)CN3CCc2ccccc2)n(C)c1=O (stereo not drawn) | -71.5
O=C(c1ccc2nc[nH]c2c1)N1CCN(c2ncc(C(F)(F)F)cc2Cl)CC1 | -53.6
Cn1cc(/C=C(\C#N)C(=O)Nc2cccc([N+](=O)[O-])c2)c2ccccc21 | 28.4
CCOc1ccc2ccccc2c1/C=N/NC(=O)c1c(C)cc(C)[nH]c1=O | 0.637
COc1ccc(CNc2nc3ccccc3n2Cc2ccccc2)cc1OC | -44.7
CCOc1ccc(C(=O)Nc2ccc(CN3CCOCC3)cc2)cc1Cl | -56
Brc1ccc(C2=Nn3cnnc3SC2)cc1 | 13.6
O=C(NCCSCc1ccccc1)c1ccc(Cl)c(S(=O)(=O)N2CCOCC2)c1 | -50
CCOc1ccc(C(=O)NCCN2CCCCC2)c(OCC)c1 | -23.1
NC(=O)CC(NC(=O)c1cccc(Br)c1)c1ccc(NC2CCN(Cc3ccccc3)CC2)c([N+](=O)[O-])c1 (stereo not drawn) | 6.8
Cc1csc(C(C#N)C(=O)c2ccc(S(=O)(=O)N3CCCC3)cc2)n1 (stereo not drawn) | 5.45
CCOc1ccc(CN2CCNC(=O)C2CC(=O)NC2CCOCC2)cc1 (stereo not drawn) | -44.7
S=C(Nc1ccc(Cl)cc1Cl)N1CCOCC1 | 11.1
Cc1cc(O)c(CN2CCN(c3ccccc3)CC2)cc1C | 3.98
